Reference: PubChem BioAssay AID588855 (National Center for Advancing Translational Sciences (NCATS), 2011)
The whole screen tested about 410,000 compounds, of which about 5,000 (1.2%) were called active. Roughly 13% stayed inconclusive and do not appear here. Calls follow the shape of the dose curve; as a rule, active = well fitted inhibition curve with a large enough effect; inconclusive = small, poorly fitted or top-dose-only effect; inactive = no such curve, though single readings can be large or run the other way. The full list was thinned out, with actives kept by preference.

assay: qHTS for Inhibitors of TGF-b; conditions: HepG2 CAGA-GFP TGF-b/SMAD3 reporter, GFP fluorescence, 18 h, TGF-beta stimulated, 500 pg/mL final; series mostly up to 46.1 µM; activity, negative = inhibition: at the top concentration; also: nearly all actives have a fitted effect of over 65% in size
Summary of the method: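 HEPG2 CAGA-GFP cells (1000/well, DMEM with 1% FBS) were pre-incubated 2 h at 37 degrees C, given compound by pin tool, then stimulated with TGF-beta at 500 pg/mL final for 18 h before per-cell GFP fluorescence imaging.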
% is scaled to controls: 0 for no effect and ±100 for the full control effect; potency is read from the fitted curve at half-maximal effect.

Compound | activity, negative = inhibition | Potency
COc1ccccc1Nc1c2c(nc3ccc(NC(=O)/C=C/c4cc(OC)c(OC)c(OC)c4)cc13)CCCC2 | – | 4.47 µM (active)
CCCOc1cccc(C(=O)Nc2cccc(NC(=O)c3ccc(C(C)(C)C)cc3)c2)c1 | -8.91% (inactive) | –
Cc1ccc(S(=O)(=O)n2nc(-c3ccc(Cl)cc3)nc2NCc2ccccc2)cc1 | -0.47% (inactive) | –
Cc1ccc2nc(-c3ccccc3)c(CC3CCCCC3)n2c1 | -13% (inactive) | –
CCOCCCNC(=O)c1c(NC(=O)c2nc(SC)ncc2Cl)sc2c1CCCC2 | 11.6% (inactive) | –
Cc1c(C(=O)Nc2ccccn2)oc2ccc(Br)cc12 | 0.0321% (inactive) | –
CCOc1cc(C(=O)Nc2nnc3n2CCS3)cc(OCC)c1OCC | 22.9% (inactive) | –
COc1ccc(-c2csc(NC3OC(=O)c4ccccc43)n2)cc1 (stereo not given) | – | 10 µM (active)
COc1ccc(N/C=C(\C2OC(=O)c3ccccc32)[N+](=O)[O-])cc1 (stereo not given) | 0% (inactive) | –
Cc1nn(-c2ccc(F)cc2)c(-n2cccc2)c1C(=O)N1CCN(c2ccccc2)CC1 | -2.22% (inactive) | –
COc1ccc(-c2onc(C)c2C)cc1S(=O)(=O)NCC1CCN(Cc2cccc(F)c2)CC1 | – | 8.91 µM (active)
CCCCc1nn2c(=O)cc(COC(=O)c3cccc(NC(=O)COc4ccccc4)c3)nc2s1 | -4.67% (inactive) | –
Cc1cccc(N2CCN(C(=O)Cn3ncc4c5ccccc5n(C)c4c3=O)CC2C)c1 (stereo not given) | 13.2% (inactive) | –
CN1C(=O)c2ccc(C(=O)Nc3ccc(Br)cn3)cc2C1=O | 20.5% (inactive) | –
Cc1ccc(S(=O)(=O)c2c(Nc3cccc(Cl)c3)sc(C(=O)c3ccc4c(c3)OCO4)c2N)cc1 | 0.384% (inactive) | –
Cc1ccc2nc(CNC(=O)c3ccccc3)[nH]c2c1 | -2.21% (inactive) | –
COC(=O)c1sc(-c2ccc(C(C)(C)C)cc2)cc1NC(=O)/C=C/C(=O)O | – | 8.91 µM (active)
COc1cccc(-c2cnc(C(O)c3ccccc3OC)[nH]2)c1 (stereo not given) | 1.48% (inactive) | –
O=C(Nc1ccc2nc(SCCOc3ccccc3Cl)sc2c1)c1ccco1 | -17.7% (inactive) | –
Cc1ccc(-n2c(SCC(=O)N/N=C/C=C/c3ccccc3[N+](=O)[O-])nc3ccccc3c2=O)cc1 | -13.8% (inactive) | –
Cc1ccc(NC(=O)c2nc(S(=O)(=O)Cc3cccc(C)c3)ncc2Cl)cc1 | – | 3.16 µM (active)
CCOC(=O)Nc1ccc2c(c1)N(C(=O)CCCl)c1ccccc1[S@]2=O | – | 7.08 µM (active)
S=C(Nc1ccc(Br)cc1)NC1CCN(Cc2ccccc2)CC1 | – | 10 µM (active)
Cc1ccc2cccc([N+](=O)[O-])c2n1 | -20.7% (inactive) | –
Cc1c(CCO)sc[n+]1CC(=O)c1ccc2ccccc2c1 | -5.47% (inactive) | –

Compound | activity, negative = inhibition | Potency
Cc1nc2c(OCc3cccc(Cl)c3)cccn2c1N(C)CC1CC1 | -16.2% (inactive) | –
O=C(CSc1nc2nccnc2c(=O)n1CCc1c[nH]c2ccccc12)Nc1ccccc1F | -19.6% (inactive) | –
O=C(Cn1c(NCCO)nc2ccccc21)c1ccc(Cl)cc1Cl | -18% (inactive) | –
Cc1ccccc1S(=O)(=O)N1[C@@H](c2cccc(Cl)c2)C(C(=O)OC(C)(C)C)=CC[C@H]1c1ccc(Cl)cc1 | -4.34% (inactive) | –
FC(F)(F)c1cc(Nc2nc3ccccc3c3nncn23)ccc1Cl | – | 17.8 µM (active)
Cc1ccc2sc(N(Cc3cccnc3)C(=O)C3COc4ccccc4O3)nc2c1C (stereo not given) | -3.61% (inactive) | –
CCOc1c(Nc2cccc(Cl)c2)c(=O)c1=O | 0.843% (inactive) | –
C=CC[n+]1c(-c2ccc(C)cc2)csc1NNC(=O)Nc1ccccc1 | – | 11.2 µM (active)
CCOC(=O)c1c(NC(=O)/C(C#N)=C/c2ccccc2)sc2c1CCC2 | -10.7% (inactive) | –
Cc1ccc(NC(=O)C2CCCN2S(=O)(=O)c2cccc3cccnc23)c(C)c1 (stereo not given) | -4.43% (inactive) | –
Cc1ccccc1CNC(=O)CSc1nnc(C)c2c(C)n(-c3ccccc3)nc12 | 1.99% (inactive) | –
CCNC(=O)c1cc2n(n1)CCCN(Cc1ccc(C)cc1)C2=O | -2.45% (inactive) | –
O=C(CCSCc1cccc(F)c1)NCc1ccccc1 | -6.59% (inactive) | –
O=C(Nc1nnc(S(=O)(=O)N2CCCCCC2)s1)c1cccc(Br)c1 | – | 10 µM (active)
COc1ccc(CCNC(=O)CCCCn2c(=O)c3ccccc3n(Cc3ccccc3)c2=O)cc1OC | 4.39% (inactive) | –
Cc1ccc(CN2CCC(CNC(=O)c3cnn(-c4ccc(C)cc4)c3C3CCN(C(=O)OC(C)(C)C)CC3)CC2)cc1 | -19.3% (inactive) | –
COc1ccc(C(=O)Nc2nonc2-c2ccc(OC)c(OC)c2)cc1Cl | -18.6% (inactive) | –
CC(C)Oc1ccc(NC(=O)c2cc3ccccc3o2)cc1 | -3.52% (inactive) | –
CN(CC(=O)Nc1ccccc1C(F)(F)F)C(=O)Cc1ccccc1F | -1.45% (inactive) | –
Cc1nc2ccn(Cc3cccnc3)c(=O)c2cc1C(=O)N1CCN(c2ccccc2F)CC1 | -3.41% (inactive) | –
Cc1cc(C)cc(NC(=S)NCCc2c[nH]c3ccccc23)c1 | -25.4% (inactive) | –
Cc1ccc(Cn2c(=O)n(CCCC(=O)NCc3ccccc3Cl)c(=O)c3ccccc32)cc1 | 3.91% (inactive) | –
CCn1c(=O)c(=O)n(CC)c2cc(S(=O)(=O)N3CCc4ccccc43)ccc21 | 8.33% (inactive) | –
O=C(NCc1ccccc1)c1ccc2c(c1)nc1n2CCCCC1 | -14.4% (inactive) | –
O=C1NC(Nc2nc3ccccc3s2)(C(F)(F)F)C(=O)N1C1CCCCC1 (stereo not given) | – | 7.94 µM (active)

Compound | activity, negative = inhibition | Potency
COc1ccc(CCNC(=O)c2cn(C)c3ccc(S(=O)(=O)N(C)C4CCCCC4)cc3c2=O)cc1OC | 16% (inactive) | –
Cc1ccc(-c2nnc(Nc3cccc(Br)c3)c3ccccc23)cc1S(=O)(=O)NCC1CCCO1 (stereo not given) | -2.65% (inactive) | –
O=C(C[C@H]1C[C@H](C(=O)N2CCOCC2)[C@@]2(CCC3CCCC3)c3[nH]c4ccc(Cl)cc4c3CCN2C1=O)NCc1ccco1 | -11.8% (inactive) | –
Cc1noc(C)c1S(=O)(=O)Nc1cc(C(F)(F)F)ccc1N1CCOCC1 | -7.13% (inactive) | –
O=[N+]([O-])c1ccc(C=Nc2ccc(Cl)cc2Cl)s1 | – | 10 µM (active)
CC1=C(C(=O)N(C(C)C)C(C)C)CC(CC(=O)NCCCCc2ccccc2)C(=O)N1CCC1=CCCCC1 (stereo not given) | – | 12.6 µM (active)
O=C(NNc1ccccc1Cl)C(O)(c1cccc(C(F)(F)F)c1)c1cccc(C(F)(F)F)c1 | – | 15.8 µM (active)
CN(CCC#N)c1ccc(C=O)cc1 | -3.73% (inactive) | –
Cn1c(N)c(C(=O)COC(=O)/C=C/c2cccc(C(F)(F)F)c2)c(=O)n(C)c1=O | -3.63% (inactive) | –
COc1cccc(-c2cc(C(=O)Nc3ccc(C)cc3)[nH]n2)c1 | -23.9% (inactive) | –
Cc1cc(C)cc(-n2c(SCC(=O)NCC3CCCO3)nc3c([nH]c4ccccc43)c2=O)c1 (stereo not given) | 2.07% (inactive) | –
COc1ccccc1CNc1ccc(-c2nc(-c3ccccc3C)no2)cc1[N+](=O)[O-] | -9.17% (inactive) | –
COC(=O)COc1cccc2c(=O)n(CC(=O)NCc3ccccc3)ccc12 | – | 8.91 µM (active)
COc1ccc(CN2C(=O)C(CC(=O)NCc3cccc4ccccc34)CC(C(=O)N3CCOCC3)=C2C)cc1 (stereo not given) | 20.9% (inactive) | –
O=C(Nc1ccc(Br)cn1)c1ccc([N+](=O)[O-])cc1Cl | -2.35% (inactive) | –
COc1ccc(NC(=O)c2sc3nc[nH]c(=O)c3c2C)cc1 | 27.4% (inactive) | –
Cc1ccc(NC(=O)CSc2nc3c([nH]c4ccccc43)c(=O)n2-c2ccccc2)c(C)c1 | -16.8% (inactive) | –
CCn1c2ccccc2c2cc(CC(N)=O)ccc21 | 10.2% (inactive) | –
S=C(NCc1ccc(Cl)cc1)NC12CC3CC(CC(C3)C1)C2 | – | 11.2 µM (active)
Cc1cc(Br)cn2c(Cc3ccccc3C(F)(F)F)c(C3CCCCC3)nc12 | -10.6% (inactive) | –
CCn1c(=O)c2cc(C(=O)Nc3cccc(C(C)=O)c3)sc2c2ccccc21 | 36.2% (inactive) | –
Cc1ccc(S(=O)(=O)N(CC(=O)N/N=C/c2ccc(F)cc2)c2cccc3cccnc23)cc1 | -1.79% (inactive) | –
CN(C)C(CNC(=O)c1cc2ccccc2o1)c1ccccc1 (stereo not given) | -11.8% (inactive) | –
C[N+]1(CC(=O)c2cccs2)CCOCC1 | 13.9% (inactive) | –
Cc1cccc(CN2Cc3cccc4c3[C@H](C=CC4)CC2=S)c1 | -11.3% (inactive) | –

Compound | activity, negative = inhibition | Potency
CN(C(=O)CCN1C(=O)/C(=C/c2ccccc2F)SC1=S)C1CCS(=O)(=O)C1 (stereo not given) | -10.2% (inactive) | –
CC1CC(C)CN(c2oc(-c3ccc(OCc4ccc(Cl)cc4)cc3)nc2C#N)C1 (stereo not given) | -2.03% (inactive) | –
CCCn1c(C(C)Nc2nc(-c3ccc(C)cc3)cs2)nc2cc(Cl)c(N3CCCCC3)cc21 (stereo not given) | -1.73% (inactive) | –
Cn1nnc2c(N3CCN(c4ccccc4)CC3)ncnc21 | 58.9% (inactive) | –
Cc1cccc(-n2ncc(C(=O)N3CCc4ccccc4C3)c2C2CCN(C(=O)OC(C)(C)C)CC2)c1 | 2.06% (inactive) | –
CSc1nc(=O)c2c(n1C)NC(=O)CC2c1ccccc1OC(C)C (stereo not given) | -2.01% (inactive) | –
O=C(Nc1ccccc1Cl)/C(Cl)=C(\Cl)S(=O)c1ccccc1 (stereo not given) | – | 2.24 µM (active)
Cc1ccc2nc(/C(C#N)=C/c3ccccc3F)[nH]c2c1 | -31.6% (inactive) | –
COc1ccc(C(=O)c2c3ccc([N+](=O)[O-])cc3[n+]([O-])n2CCCN)cc1 | – | 8.91 µM (active)
Cc1nn(Cc2ccc(Cl)cc2)c(Cl)c1/C=N/NC(=O)CNc1ccccc1F | 0% (inactive) | –
Cc1ccc(-c2noc(-c3nnn(-c4cccc(C(F)(F)F)c4)c3N)n2)cc1 | 9.38% (inactive) | –
Cc1ccc(CNC(=O)C2(C(F)(F)F)C/C(=C\CCO)CCCO2)o1 (stereo not given) | -17.7% (inactive) | –
COc1ccc(Cn2c(=O)c3oc4ccccc4c3n(CC(=O)Nc3ccc(F)cc3F)c2=O)cc1 | 0.208% (inactive) | –
CC(C)c1ccc(NC(=O)CN(C)S(=O)(=O)c2ccc3c(c2)c(=O)n(C)c(=O)n3C)cc1 | -16.7% (inactive) | –
COc1ccc(C(CCN(Cc2ccc(OC)c(OC)c2)C(=O)CCl)c2ccccc2)cc1 (stereo not given) | – | 14.1 µM (active)
COc1ccccc1OCCNC(=O)c1cc([N+](=O)[O-])cc([N+](=O)[O-])c1 | 4.16% (inactive) | –
Cc1ccc(CN2CC(N3CCC(Cc4ccccc4)CC3)CS2(=O)=O)cc1 (stereo not given) | – | 14.1 µM (active)
CN1CCN(c2oc(-c3ccc(COc4ccc(Cl)cc4)o3)nc2C#N)CC1 | -13.8% (inactive) | –
Cc1ccc(C)c(N2CCN(C(c3ccccc3)c3nnc(-c4ccccc4)o3)CC2)c1 (stereo not given) | -6.53% (inactive) | –
CCN(CC)/[N+]([O-])=N/OCOC(=O)Cc1c(C)n(C(=O)c2ccc(Cl)cc2)c2ccc(OC)cc12 | -15.9% (inactive) | –
Cc1ccc(S(=O)(=O)NCc2nc3nc(C)cc(C)n3n2)cc1 | 18.1% (inactive) | –
Clc1cccc(N=C2NN=C(c3ccc4c(c3)OCCO4)CS2)c1 | – | 10 µM (active)
CCCNC(=O)c1ccc(Cn2c(SCC(N)=O)nc3ccccc3c2=O)cc1 | 6.6% (inactive) | –
CCc1nc2c(OCc3ccc(C(=O)OC)cc3)cccn2c1N(C)C(=O)C(C)C | -7.08% (inactive) | –
CC(=O)c1ccc(Nc2nc(C(N)c3ccccc3)cs2)cc1 (stereo not given) | -0.831% (inactive) | –
